Assay outcomes as filed in PubChem BioAssay.
HP1b chromo inh = HP1-beta chromodomain-methylated histone interaction inhibition | AlphaScreen HP1-beta / biotin-H3K9me3 peptide binding | hit rate 0.56% among 390,000 | Potency, µM (series often up to 114 µM), hits mostly inhibitors; also: nearly all actives have a fitted effect of over 70% in size
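AlphaScreen: HP1-beta (50 nM) preformed 30 min with biotin-H3(1-18)K9me3 peptide (50 nM) in PBS pH 7.4, 0.01% Tween-20. Compound added for 30 min at RT, then streptavidin donor/nickel chelate acceptor beads (10 ug/mL) for 30 min.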
Sfp PPTase inh = Sfp phosphopantetheinyl transferase inhibition; hit rate 3.5% among 310,000; Q9F4F7; Potency, µM, actives largely listed as inhibitors; Biochemical Sfp PPTase activity, qHTS;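 also: the enzyme is Sfp with the accession as filed and its product quenches rhodamine fluorescence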
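With Hepes-Na pH 7.6 buffer containing 10 mM MgCl2, Sfp (15 nM) modified BHQ-2-YbbR (12.5 uM) using rhodamine-CoA (5 uM). Two reads 30 minutes apart at 525/598 nm yielded each well's rate.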
BAZ2B inh = BAZ2B (human) inhibition. AlphaScreen BAZ2B-H3K14Ac peptide displacement. Potency, µM (top dose mostly 114 µM), usual class: inhibitors. Q9UIF8. AID 504333. hit rate 4.4% among 360,000; also: nearly all actives have a fitted effect of over 60% in size
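In this displacement format the biotinylated H3(5-23) peptide acetylated at Lys14 serves as ligand at 50 nM, with BAZ2B at 50 nM in PBS pH 7.4 containing 0.01% Tween-20. Donor and acceptor beads are 10 ug/mL final.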
G9a block = G9a (human) methyltransferase inhibition; Q96KQ7; G9a H3K9 monomethylation, AlphaScreen, 2 h; Potency, µM (highest dose often 102 µM), most hits filed as inhibitors; hit rate 8.8% among 350,000; AID 504332; also: nearly all actives have a fitted effect of over 75% in size
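Step 1: enzyme (final 20 nM) with compound, 15 min RT. Step 2: substrate peptide 500 nM and SAM 20 uM, 2 h RT. Step 3: anti-H3K9me1 antibody and AlphaScreen beads, 10 min, then plate read.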
L3MBTL1 inh = blocks human L3MBTL1; Q9Y468; AlphaScreen L3MBTL1–H3K9me1 peptide binding; Potency, µM (titrated, usually from 57.1 µM), most hits filed as inhibitors; hit rate 0.66% among 230,000; AID 485360; also: nearly all actives have a fitted effect of over 60% in size
Target sequence (Q9Y468 whole entry, looked up): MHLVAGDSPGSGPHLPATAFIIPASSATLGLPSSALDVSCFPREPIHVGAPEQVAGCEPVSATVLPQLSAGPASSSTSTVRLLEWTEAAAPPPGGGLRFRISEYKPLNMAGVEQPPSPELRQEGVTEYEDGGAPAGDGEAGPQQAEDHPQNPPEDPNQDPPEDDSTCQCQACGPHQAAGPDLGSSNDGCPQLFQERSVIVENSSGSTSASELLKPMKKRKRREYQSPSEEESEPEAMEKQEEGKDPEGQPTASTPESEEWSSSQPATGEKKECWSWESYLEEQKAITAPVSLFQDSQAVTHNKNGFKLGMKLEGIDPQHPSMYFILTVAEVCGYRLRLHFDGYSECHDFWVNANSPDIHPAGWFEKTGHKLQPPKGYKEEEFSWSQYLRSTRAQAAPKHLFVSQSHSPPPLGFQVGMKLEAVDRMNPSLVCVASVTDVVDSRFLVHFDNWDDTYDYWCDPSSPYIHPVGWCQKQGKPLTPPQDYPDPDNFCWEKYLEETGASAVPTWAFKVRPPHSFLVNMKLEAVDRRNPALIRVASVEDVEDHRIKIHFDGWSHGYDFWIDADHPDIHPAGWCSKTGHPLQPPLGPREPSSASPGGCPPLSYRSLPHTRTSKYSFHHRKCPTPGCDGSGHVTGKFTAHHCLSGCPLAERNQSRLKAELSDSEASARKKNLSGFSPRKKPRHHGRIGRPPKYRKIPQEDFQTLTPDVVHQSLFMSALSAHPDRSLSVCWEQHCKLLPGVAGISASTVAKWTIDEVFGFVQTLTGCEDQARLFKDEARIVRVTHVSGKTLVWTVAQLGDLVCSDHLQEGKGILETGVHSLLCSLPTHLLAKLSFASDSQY
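Read-out is AlphaScreen signal from streptavidin donor and nickel chelate acceptor beads (10 ug/mL final each) bridging L3MBTL1 (50 nM) and biotinylated K9-monomethylated H3(1-15) peptide (75 nM), after 30 min compound exposure at room temperature.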
JMJD2A Tudor inh = JMJD2A Tudor domain (human) inhibition; O75164; AlphaScreen JMJD2A-Tudor / H3K4me3 peptide binding; Potency, µM (titrated, usually from 114 µM), usual class: inhibitors; hit rate 4.4% among 390,000; AID 504339; also: nearly all actives have a fitted effect of over 50% in size
Hits are given with their value; 0 = inactive; ? = inconclusive; - = not tested or not shown; ! = not active in a repeat; [ ] = dose if it differs, or a comment. Hits are enriched below; roughly 12% of the tested compounds scored in any of these assays. Calls follow the shape of the dose curve; as a rule, active = well fitted curve in the direction sought with a large enough effect; inconclusive = small, poorly fitted or top-dose-only effect, or another doubt; inactive = no such curve, though single readings can be large; an effect the other way counts as inactive or inconclusive.

SMILES | HP1b chromo inh | Sfp PPTase inh | BAZ2B inh | G9a block | L3MBTL1 inh | JMJD2A Tudor inh
Cc1cc(NC(=O)Nc2nnc(N(C)C3CCCCC3)s2)ccc1Br | 0 | - | 50.1µM | 0 | - | 0
COc1ccc(C(=O)NCC2(c3ccccc3)CCOCC2)cc1[N+](=O)[O-] | ? | 0 | 0 | 0 | 0 | 32µM
COCC(=O)N1CCC2(CC1)CN(C(=O)Nc1ccc(OC)cc1)C2 | - | 0 | - | 0[12.7 µM] | - | -
O=C(CCc1ccccc1)Nc1nc2nc(-c3ccccc3)cc(=O)n2[nH]1 | 0 | 0 | 0 | ? | 0 | 0
COc1cccc(CNCC2CCCO2)c1 (configuration not stated) | 0 | 0 | 0 | 0[0.501 µM] | 0[2.29 µM] | 0
CC(=O)Nc1sc2c(c1C(c1ccccc1)N1CCOCC1)CCCC2 (configuration not stated) | 0 | 0 | 0 | 0 | - | 0
CCN(CC(=O)Nc1c(C(=O)OC)[nH]c2ccc(C)cc12)c1ccc2c(c1)OCO2 | 0 | 45µM | 40µM | 35µM | ? | 45µM
Cc1c(CN2CCC(CO)(CCOc3ccccc3)CC2)[nH]c2c(Cl)cccc12 | 0 | 0 | ? | 50.1µM | ? | 0[11.4 µM]
COc1cccc(NC(=O)CSc2nc(-c3ccccc3)nc3c2Cc2cc(Cl)ccc2O3)c1 | 0 | - | 0 | 0 | - | 0
Cc1c(N=NC2=C(O)CC(C)(C)CC2=O)c(=O)n(-c2ccccc2)n1C | ? | 40µM | 35µM | 0[12.7 µM] | 0 | 50µM
Cc1ccc(C)c(N2CCN(c3ncccc3[N+](=O)[O-])CC2)c1 | 0 | 0 | 32µM | 0[2.33 µM] | - | 40µM
Cc1c(C(=O)NCCN2CCOCC2)oc2ccc(Br)cc12 | ? | - | 50.1µM | 0[0.501 µM] | 0 | 0
COc1ccc(CCNC(=O)C(=O)NCC(c2cccs2)S(=O)(=O)c2cccs2)cc1 (configuration not stated) | 0 | - | 0 | 0 | - | 0
CCCOc1ccc(C(=O)NNC(=S)NC(=O)c2ccccc2[N+](=O)[O-])cc1 | 0 | 0 | 0 | 0[0.501 µM] | 0[2.29 µM] | 0
N#Cc1nc(NCC(F)F)c2ncn(-c3cc(F)cc(F)c3)c2n1 | - | - | - | - | - | 0
CCN1CCc2c(sc(NC(=S)NC(=O)c3ccccc3)c2C#N)C1 | ? | 56µM | ? | 0[0.0925 µM] | 0 | 50µM
CCn1ncc(NC(=S)Nc2ccc3c(c2)OCO3)c1C(N)=O | 0 | 56.2µM | 0 | 20µM | 0 | 0
CCOC(=O)c1ccc(-n2c(CN3CCC(O)CC3)nc3ccc([N+](=O)[O-])cc3c2=O)cc1 | 0 | 17.8µM | ? | 12.6µM | - | 0
Cn1c(SCc2ccccc2Cl)nc(=O)c2c1NC(=O)CC2c1cc(F)ccc1F (configuration not stated) | 0 | - | 0 | 0 | - | 0
COc1ccc(-n2c(CNC(=O)c3cccs3)n[nH]c2=S)cc1 | 0 | 0 | 0 | 20µM | 0 | 22µM
Cc1cc(C)c2c(CC(=O)Nc3ccc(S(=O)(=O)Nc4nc(C)cc(C)n4)cc3)coc2c1 | 0 | - | 0 | 14.1µM | - | 0
Cc1ccc(CN2CCN(Cc3ccccn3)CC2CCO)cc1 (configuration not stated) | 0 | 0 | 56µM | 0 | 0 | 0
O=c1cc(O)nc(-c2ccccc2)s1 | 0 | 12.6µM | 0 | 44.7µM | 0 | 0
CSc1ccc(CNC(=O)C2CCCN(S(=O)(=O)N(C)c3ccc(F)cc3)C2)cc1 (configuration not stated) | 0 | - | 0 | 0 | - | 0
CC(=O)c1ccc(NC(=O)C2CCN(S(=O)(=O)c3ccc4c(c3)CCCN4C(=O)C3CCC3)CC2)cc1 | 0 | - | 0 | 0 | - | 0
SMILES | HP1b chromo inh | Sfp PPTase inh | BAZ2B inh | G9a block | L3MBTL1 inh | JMJD2A Tudor inh
O=C(Nc1ccccc1)Nc1nc(Nc2cc(F)cc(F)c2)nc(NC2CCCC2)n1 | - | - | - | - | - | 0
CC1(c2nnc(-c3ccccc3)o2)CC(c2cccc(Cl)c2)=NO1 (configuration not stated) | 0 | 0 | 0 | 0[12.7 µM] | - | 0
CC1CC(C)CN(Cc2nc(N)nc(Nc3ccccc3)n2)C1 (configuration not stated) | 0 | 0 | ? | - | 0 | ?
CC(C)C1CCC(C(=O)NC(Cc2ccccc2)C(=O)O)CC1 (configuration not stated) | - | 0 | - | 0[2.33 µM] | - | -
COc1cc(N)ccc1NC(=O)c1cccs1 | 0 | 0 | 0 | 8.91µM | 0[11.4 µM] | 0
CC1CCN(CCOCCOc2ccc(Br)cc2Cl)CC1 | ? | 0 | ? | 8.9µM | 0 | 2.8µM
COc1ccc(C(NC(=O)/C=C/c2ccco2)c2ccc(OC)c(OC)c2)cc1OC | 0 | 20µM | ? | 8.9µM | 0 | 0
CCCCc1cc(=O)oc2c(CN3CCCC3)c(O)ccc12 | 0 | 0 | 0 | ? | 0 | 0
Cc1cc(C(=O)OCC(=O)N2CC(=O)Nc3ccccc32)c(C)n1-c1ccccc1 | ? | 0 | 50µM | ? | 0 | 56µM
CCN(C(=O)Cn1cnc2onc(-c3ccc(F)cc3)c2c1=O)c1cc(C)ccc1C | 0 | - | 0 | 0 | - | 0
FC(F)(F)C(F)(F)C(F)(F)C(F)(F)C(F)(F)C(F)(F)F | - | 0 | - | 0[12.7 µM] | - | -
Cc1ccc(NC(=O)Nc2cn(CC(C)C)c(=O)c3ccccc23)cc1N(C)C | 0 | - | ? | ? | - | ?
CCc1cccc(C)c1NC(=O)CN1C(=O)c2cccc3cccc1c23 | 0 | - | 0 | 0 | - | 0
CC1(C)Cc2c(C#N)c(NCCN3CCOCC3)nc(-c3ccco3)c2CO1 | 0 | 0 | - | 0 | 0 | 0
CC(=O)Nc1ccc(-c2csc(NNC(=O)c3ccc(C)cc3)n2)cc1 | 0 | 7.9µM | 0 | ? | 0 | 0
CCCCC1=CC2=CC(=O)C(C)(OC(=O)CC)C(=O)C2=CN1CCCN(CC)CC (configuration not stated) | - | 0 | - | - | - | -
Cc1cccc(NC(=O)CNC(=O)CSc2ncccn2)c1C | 0 | - | - | - | 0 | 0
N#CC1=C(SCC(=O)NCc2ccccc2)NC(=O)CC1c1ccco1 (configuration not stated) | ? | 0 | 0 | ? | 0 | 0[11.4 µM]
CCOCCCNC(=O)c1ccc2c(=O)n(CCCOCC)c(=S)[nH]c2c1 | 0 | 0 | 0 | 10µM | - | 0
Cc1cc(C)c(NC(=O)CSCc2c(C)noc2C)c(Cl)c1 | 0 | - | 0 | 39.8µM | 0 | 0
CC1(C)Cc2c(cnn2-c2ccc(F)cc2)C(NC(=O)C2=NNC(=O)CC2)C1 (configuration not stated) | 0 | 0 | 0 | 0 | - | 15.8µM
COc1ccc(C(=O)OC(C)C(=O)NC2CCCCC2C)cc1S(=O)(=O)N1CCOCC1 (configuration not stated) | 0 | - | 0 | 79µM | 0 | 0
Cc1cccc(NC(=O)C(NS(=O)(=O)c2cccc3nsnc23)c2ccccc2)c1C (configuration not stated) | 0 | - | - | 0 | - | 0
Nc1nnc(-c2ccc(F)cc2)s1 | 0 | 0 | 0 | 0[0.501 µM] | 0 | 0
Cc1cc(OCC(=O)Nc2cnn(CCCC(=O)O)c2)ccc1Cl | 0 | 0 | 0 | 14.1µM! | - | 0
Cc1ccc(N2C(=O)CS(=O)(=O)C23C(=O)N(C)c2ccccc23)cc1F (configuration not stated) | 0 | - | 0 | 13µM | - | 0
